Data taken from PubChem BioAssay (NCI).
About 83,000 compounds went through this panel and 20% of them were active in at least one assay; those are over-represented in the sample as a whole.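 Cell lines were cultured in 96-well plates, exposed to a single compound concentration, and assessed for percent growth 48 hours later.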 Calls of active or inactive are those of the source. How the source made its calls: active means growth percent below 10; inactive means the rest.

Assays:
Assay in all cases: NCI-60 one-dose screen, 48 h (100 = growth as untreated, 0 = no growth, -100 = all killed)
[1] = system: RPMI-8226 leukemia; conditions: 10 µM
[2] = system: OVCAR-5 ovarian; conditions: 10 µM
[3] = system: OVCAR-4 ovarian; conditions: 10 µM
[4] = system: SK-OV-3 ovarian; conditions: 10 µM
[5] = system: IGROV1 ovarian; conditions: 10 µM
[6] = system: OVCAR-3 ovarian; conditions: 10 µM
[7] = system: HS 578T breast; conditions: 10 µM
[8] = system: NCI/ADR-RES ovarian; conditions: 10 µM
[9] = system: T-47D breast; conditions: 10 µM
[10] = system: BT-549 breast; conditions: 10 µM
[11] = system: MDA-MB-435 melanoma; conditions: 10 µM
[12] = system: MCF7 breast; conditions: 10 µM unless noted
[13] = system: HCT-116 colon; conditions: 10 µM
[14] = system: HCC-2998 colon; conditions: 10 µM
[15] = system: KM12 colon; conditions: 10 µM
[16] = system: OVCAR-8 ovarian; conditions: 10 µM
[17] = system: SW-620 colon; conditions: 10 µM

Measured: growth

COc1cc2c(cc1OC)[C@H](C(=O)O)[C@@H](c1ccc(OC(C)C)c(OC)c1)N(C)C2=O
inactive: [1] 95.7% | [2] 98% | [3] 100% | [4] 104% | [5] 138% | [6] 104% | [7] 89.3% | [8] 111% | [9] 96% | [10] 91.6% | [11] 101% | [12] 108% | [13] 101% | [14] 108% | [15] 107%

CCCNC(=O)c1ccc(S(N)(=O)=O)cc1
inactive: [1] 96.9% | [16] 122% | [2] 89.7% | [3] 84.3% | [4] 105% | [5] 135% | [6] 113% | [8] 99.5% | [9] 96% | [11] 117% | [17] 94.5% | [12] 95% | [13] 96.4% | [14] 100% | [15] 106%

S=c1sc2ccccc2n1CN1CCCCC1
inactive: [16] 99.6% | [2] 85% | [4] 94.5% | [5] 105% | [6] 93.3% | [7] 100% | [8] 93.4% | [9] 100% | [10] 90.3% | [11] 104% | [17] 90% | [12] 115% | [13] 102% | [14] 116% | [15] 98.4%

O=[N+]([O-])c1ccccc1S(=O)c1ccccc1[N+](=O)[O-]
inactive: [1] 84.5% | [16] 99.9% | [2] 120% | [3] 67% | [4] 99.9% | [6] 103% | [7] 106% | [8] 91.5% | [9] 73.1% | [10] 95.3% | [11] 72.2% | [17] 44.6% | [12] 95.2% | [13] 51.8% | [15] 88.1%

COc1cccc(Sc2ccc([N+](=O)[O-])c3no[n+]([O-])c23)c1
active: [1] 6.99% | [6] -61.9% | [17] -0.655% | [13] -91.4%
inactive: [16] 53% | [2] 60.2% | [3] 67.5% | [4] 77.9% | [7] 67.9% | [8] 42.5% | [9] 40.2% | [10] 46.8% | [11] 64.4% | [12] 39% | [14] 55.4% | [15] 92.3%

CC(C(=O)O)(C1CCCCC1)C1(O)CCCCC1 (centres undefined)
inactive: [16] 104% | [2] 109% | [3] 108% | [4] 101% | [5] 101% | [6] 107% | [7] 119% | [8] 106% | [9] 102% | [10] 103% | [11] 105% | [17] 105% | [12] 105% | [13] 104% | [14] 96.3% | [15] 98.4%

CCOC(=O)/C(C#N)=C/c1cccc(C)c1
inactive: [16] 103% | [3] 104% | [4] 101% | [6] 106% | [7] 107% | [8] 97.3% | [9] 86.5% | [10] 64.1% | [11] 107% | [17] 103% | [12] 91.3% | [13] 95.9% | [14] 102% | [15] 103%

CC(=O)Nc1cccc(Cl)c1C
inactive: [16] 96.5% | [2] 103% | [3] 109% | [4] 101% | [5] 102% | [6] 102% | [7] 92.9% | [8] 104% | [11] 94.8% | [12] 105% | [13] 103% | [14] 107% | [15] 98.9%

Nc1ccc(NC(=O)c2cccc(N)c2)cc1
inactive: [1] 94.5% | [2] 101% | [3] 104% | [4] 103% | [6] 107% | [7] 97.1% | [8] 111% | [9] 95.9% | [10] 93.3% | [11] 104% | [17] 102% | [12] 105% | [13] 94.4% | [14] 107% | [15] 103%

C=CCNc1nnc(C)s1
inactive: [1] 101% | [2] 96% | [3] 113% | [4] 115% | [6] 110% | [7] 101% | [8] 103% | [9] 95.4% | [10] 122% | [11] 124% | [17] 107% | [12] 102% | [13] 104% | [14] 112% | [15] 101%
